Reference: PubChem BioAssay (EPA / NIEHS)
Inconclusive results are not listed. Activity calls are given as the source filed them. The calls were made as follows: active = hit-call score of the fitted dose curve at least 0.9, where 1 is the maximum; inconclusive = response in the unintended direction; inactive = score below 0.9.

Key:
[1] = biological target: human Protein Tyrosine Phosphatase Receptor Type B (PTPRB), PTPRB (gene 5787) (UniProt P23467); assay: NVS_ENZ_hPTPRB: NovaScreen (NVS) Enzymatic Assay for human Protein Tyrosine Phosphatase Receptor Type B (PTPRB) (AID 2283211)
How it was run: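 Recombinant human PTPRB with a fluorescent substrate, product separated by electrophoretic mobility shift; read 1 h after dosing. Primary screen in duplicate at 25 uM; actives then retested in concentration series; loss of signal versus DMSO.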

[2] = biological target: human Raf-1 Proto-Oncogene, serine/threonine Kinase (RAF1), RAF1 (gene 5894) (UniProt P04049); assay: NVS_ENZ_hRAF1: NovaScreen (NVS) Enzymatic Assay for human Raf-1 Proto-Oncogene, serine/threonine Kinase (RAF1) (AID 2283216)
How it was run: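 Cell-free recombinant kinase with specific fluorescent substrate, product separated by electrophoretic mobility shift; read 1 h after dosing. Primary screen at 25 uM in duplicate; hits then run in concentration-response up to 50 uM, fitted as loss of signal versus DMSO.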

[3] = biological target: human Sirtuin 3 (SIRT3), SIRT3 (gene 23410) (UniProt Q9NTG7); assay: NVS_ENZ_hSIRT3: NovaScreen (NVS) Enzymatic Assay for human Sirtuin 3 (SIRT3) (AID 2283222)
How it was run: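 Cell-free enzyme assay with recombinant protein and fluorescent substrate, product separated by electrophoretic mobility shift; read 1 hour after dosing. Screened in duplicate at 25 uM, then singleton concentration-response up to 50 uM; loss of signal versus DMSO.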

[4] = biological target: Tyrosine-protein phosphatase non-receptor type 14 (Homo sapiens) (UniProt Q15678); assay: NVS_ENZ_hPTPN14: NovaScreen (NVS) Enzymatic Assay for human Protein Tyrosine Phosphatase Non-receptor Type 14 (PTPN14) (AID 2283206)
How it was run: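 Cell-free recombinant human PTPN14 with fluorescent substrate, read 0.5 h after dosing by fluorescence and electrophoretic mobility shift separating substrate from product. Primary screen at 25 uM in duplicate; hits run to 50 uM maximum; loss of signal versus DMSO.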

[5] = biological target: human Sirtuin 2 (SIRT2), SIRT2 (gene 22933) (UniProt Q8IXJ6); assay: NVS_ENZ_hSIRT2: NovaScreen (NVS) Enzymatic Assay for human Sirtuin 2 (SIRT2) (AID 2283217)
How it was run: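 Cell-free recombinant human SIRT2, fluorescent substrate with product separated by electrophoretic mobility shift, 1 hr. Screened in duplicate at 25 uM; hits rerun singly in concentration-response up to 50 uM, relative to DMSO.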

[6] = biological target: human Protein Tyrosine Phosphatase Non-receptor Type 1 (PTPN1), PTPN1 (gene 5770) (UniProt P18031); assay: NVS_ENZ_hPTPN1: NovaScreen (NVS) Enzymatic Assay for human Protein Tyrosine Phosphatase Non-receptor Type 1 (PTPN1) (AID 2283201)
How it was run: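 Cell-free fluorogenic-substrate activity assay on recombinant enzyme, read 1.33 h after dosing by fluorescence and electrophoretic mobility shift; loss of signal vs DMSO baseline. Primary screen in duplicate at 25 uM, hits then run in concentration-response up to 50 uM.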

[7] = biological target: human Protein Tyrosine Phosphatase Receptor Type F (PTPRF), PTPRF (gene 5792) (UniProt P10586); assay: NVS_ENZ_hPTPRF: NovaScreen (NVS) Enzymatic Assay for human Protein Tyrosine Phosphatase Receptor Type F (PTPRF) (AID 2283213)
How it was run: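 Cell-free fluorescence enzyme assay with recombinant protein and substrate; product separated by electrophoretic mobility shift. Read 1 h after dosing, single 25 uM duplicate screen, then concentration-response up to 50 uM; loss of signal vs DMSO.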

[8] = biological target: human Sirtuin 1 (SIRT1), SIRT1 (gene 23411) (UniProt Q96EB6); assay: NVS_ENZ_hSIRT1: NovaScreen (NVS) Enzymatic Assay for human Sirtuin 1 (SIRT1) (AID 2283219)
How it was run: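 Cell-free recombinant SIRT1 with a fluorescent substrate; substrate and product separated by electrophoretic mobility shift and read by fluorescence intensity, 1 h after dosing. Primary screen at 25 uM in duplicate; hits re-run in concentration-response up to 50 uM, relative to DMSO.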

[9] = biological target: human Protein Tyrosine Phosphatase Non-receptor Type 2 (PTPN2), PTPN2 (gene 5771) (UniProt P17706); assay: NVS_ENZ_hPTPN2: NovaScreen (NVS) Enzymatic Assay for human Protein Tyrosine Phosphatase Non-receptor Type 2 (PTPN2) (AID 2283207)
How it was run: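 Cell-free recombinant enzyme with fluorescent substrate, product separated by electrophoretic mobility shift; read 1 h after dosing. Primary screen single concentration (25 uM) in duplicate; actives followed in concentration series; loss of signal versus DMSO.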

[10] = biological target: human SRC Proto-Oncogene, Non-receptor Tyrosine Kinase (SRC), SRC (gene 6714) (UniProt P12931); assay: NVS_ENZ_hSRC: NovaScreen (NVS) Enzymatic Assay for human SRC Proto-Oncogene, Non-receptor Tyrosine Kinase (SRC) (AID 2283223)
How it was run: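 Cell-free kinase activity assay with fluorescent substrate, product separated by electrophoretic mobility shift, read 1 h after dosing. Duplicate single point at 25 uM, then concentration-response up to 50 uM; loss of signal versus DMSO.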

[11] = biological target: human Tropomyosin Receptor Kinase A (TRKA), NTRK1 (gene 4914) (UniProt P04629); assay: NVS_ENZ_hTrkA: NovaScreen (NVS) Enzymatic Assay for human Tropomyosin Receptor Kinase A (TRKA) (AID 2283224)
How it was run: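 Recombinant human TrkA activity read after 1 h by fluorescence with electrophoretic mobility shift separating substrate and product. Primary screen in duplicate at 25 uM; actives were rerun in concentration-response up to 50 uM. Loss of signal versus DMSO.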

[12] = biological target: Serine/threonine-protein phosphatase PP1-alpha catalytic subunit (Homo sapiens) (UniProt P62136); assay: NVS_ENZ_hPPP1CA: NovaScreen (NVS) Enzymatic Assay for human Protein Phosphatase 1 Aatalytic subunit Alpha (PPP1CA) (AID 2283200)
How it was run: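 Recombinant enzyme activity read by fluorescence with electrophoretic mobility shift separating substrate from product, 1.33 h after dosing; loss of signal vs DMSO baseline. Primary screen in duplicate at 25 uM; actives retested in concentration-response up to 50 uM.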

[13] = biological target: Tyrosine-protein phosphatase non-receptor type 11 (Homo sapiens) (UniProt Q06124); assay: NVS_ENZ_hPTPN11: NovaScreen (NVS) Enzymatic Assay for human Protein Tyrosine Phosphatase Non-receptor Type 11 (PTPN11) (AID 2283202)
How it was run: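 Recombinant human PTPN11 activity on a fluorescent substrate, with substrate/product separated by electrophoretic mobility shift; read 0.5 h after dosing, loss of signal vs DMSO. Duplicate 25 uM screen, then concentration-response up to 50 uM.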

[14] = biological target: human Rho Associated Coiled-coil Containing Protein Kinase 1 (ROCK1), ROCK1 (gene 6093) (UniProt Q13464); assay: NVS_ENZ_hROCK1: NovaScreen (NVS) Enzymatic Assay for human Rho Associated Coiled-coil Containing Protein Kinase 1 (ROCK1) (AID 2283214)
How it was run: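 Cell-free recombinant human ROCK1 activity assay; fluorescent substrate and product separated by electrophoretic mobility shift, read 1 h after dosing. Screened in duplicate at 25 uM; loss of signal versus DMSO baseline scored as inhibition.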

[15] = biological target: human Phosphatase and Tensin Homolog (PTEN), PTEN (gene 5728) (UniProt P60484); assay: NVS_ENZ_hPTEN: NovaScreen (NVS) Enzymatic Assay for human Phosphatase and Tensin Homolog (PTEN) (AID 2283203)
How it was run: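 Cell-free recombinant human PTEN with fluorescent substrate; product separated by electrophoretic mobility shift and read by fluorescence 1 h after dosing. Primary screen in duplicate at 25 uM, actives followed in concentration series versus DMSO.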

Chain of human Raf-1 Proto-Oncogene, serine/threonine Kinase (RAF1), RAF1 (gene 5894) (P04049 whole entry, looked up): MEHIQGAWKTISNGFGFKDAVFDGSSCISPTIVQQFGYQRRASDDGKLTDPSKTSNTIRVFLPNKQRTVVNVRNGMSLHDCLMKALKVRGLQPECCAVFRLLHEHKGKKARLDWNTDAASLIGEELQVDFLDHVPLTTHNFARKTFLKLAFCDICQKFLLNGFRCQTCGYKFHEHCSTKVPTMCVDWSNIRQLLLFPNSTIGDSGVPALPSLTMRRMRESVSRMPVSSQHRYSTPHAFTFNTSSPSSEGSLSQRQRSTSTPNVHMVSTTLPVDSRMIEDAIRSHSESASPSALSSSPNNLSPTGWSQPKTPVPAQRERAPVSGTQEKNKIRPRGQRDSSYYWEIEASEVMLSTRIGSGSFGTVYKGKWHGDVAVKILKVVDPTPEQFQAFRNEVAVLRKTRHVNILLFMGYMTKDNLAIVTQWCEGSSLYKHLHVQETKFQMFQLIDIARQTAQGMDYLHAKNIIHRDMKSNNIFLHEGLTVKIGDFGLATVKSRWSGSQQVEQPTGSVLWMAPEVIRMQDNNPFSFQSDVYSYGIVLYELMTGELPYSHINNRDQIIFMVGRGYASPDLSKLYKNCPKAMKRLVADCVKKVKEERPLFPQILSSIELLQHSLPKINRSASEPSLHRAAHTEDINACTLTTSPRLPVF
Chain of human Tropomyosin Receptor Kinase A (TRKA), NTRK1 (gene 4914) (P04629 whole entry, looked up): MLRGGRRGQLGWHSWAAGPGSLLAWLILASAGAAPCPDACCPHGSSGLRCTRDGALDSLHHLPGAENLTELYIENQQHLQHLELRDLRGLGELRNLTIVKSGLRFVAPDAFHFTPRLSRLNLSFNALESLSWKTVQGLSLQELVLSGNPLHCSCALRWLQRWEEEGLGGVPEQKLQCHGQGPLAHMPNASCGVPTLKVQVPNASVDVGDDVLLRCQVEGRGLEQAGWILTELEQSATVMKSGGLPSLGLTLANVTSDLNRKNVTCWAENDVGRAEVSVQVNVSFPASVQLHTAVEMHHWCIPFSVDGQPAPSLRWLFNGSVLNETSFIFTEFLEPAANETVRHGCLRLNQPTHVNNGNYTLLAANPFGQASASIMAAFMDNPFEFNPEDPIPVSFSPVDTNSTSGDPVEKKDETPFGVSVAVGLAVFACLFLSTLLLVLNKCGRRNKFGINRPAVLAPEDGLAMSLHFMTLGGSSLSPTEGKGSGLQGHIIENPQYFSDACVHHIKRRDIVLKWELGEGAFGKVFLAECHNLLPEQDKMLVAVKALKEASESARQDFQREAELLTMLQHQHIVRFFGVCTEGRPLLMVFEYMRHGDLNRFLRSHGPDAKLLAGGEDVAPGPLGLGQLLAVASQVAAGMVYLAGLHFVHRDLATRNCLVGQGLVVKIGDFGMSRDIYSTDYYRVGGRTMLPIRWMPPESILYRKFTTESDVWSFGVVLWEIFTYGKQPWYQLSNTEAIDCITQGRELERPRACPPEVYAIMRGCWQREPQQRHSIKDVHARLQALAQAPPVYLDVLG
Chain of human Sirtuin 3 (SIRT3), SIRT3 (gene 23410) (Q9NTG7 whole entry, looked up): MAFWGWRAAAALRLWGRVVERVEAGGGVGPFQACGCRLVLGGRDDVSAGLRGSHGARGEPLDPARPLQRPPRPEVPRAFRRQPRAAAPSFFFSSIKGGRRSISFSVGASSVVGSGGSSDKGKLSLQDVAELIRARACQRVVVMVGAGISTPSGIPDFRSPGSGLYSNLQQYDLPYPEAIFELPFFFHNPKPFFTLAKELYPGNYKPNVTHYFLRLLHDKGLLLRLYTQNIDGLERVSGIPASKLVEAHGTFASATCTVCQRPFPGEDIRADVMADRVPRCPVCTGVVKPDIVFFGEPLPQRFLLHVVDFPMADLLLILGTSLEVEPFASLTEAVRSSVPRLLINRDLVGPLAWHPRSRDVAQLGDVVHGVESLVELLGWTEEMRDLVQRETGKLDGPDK
Chain of human Protein Tyrosine Phosphatase Non-receptor Type 1 (PTPN1), PTPN1 (gene 5770) (P18031 whole entry, looked up): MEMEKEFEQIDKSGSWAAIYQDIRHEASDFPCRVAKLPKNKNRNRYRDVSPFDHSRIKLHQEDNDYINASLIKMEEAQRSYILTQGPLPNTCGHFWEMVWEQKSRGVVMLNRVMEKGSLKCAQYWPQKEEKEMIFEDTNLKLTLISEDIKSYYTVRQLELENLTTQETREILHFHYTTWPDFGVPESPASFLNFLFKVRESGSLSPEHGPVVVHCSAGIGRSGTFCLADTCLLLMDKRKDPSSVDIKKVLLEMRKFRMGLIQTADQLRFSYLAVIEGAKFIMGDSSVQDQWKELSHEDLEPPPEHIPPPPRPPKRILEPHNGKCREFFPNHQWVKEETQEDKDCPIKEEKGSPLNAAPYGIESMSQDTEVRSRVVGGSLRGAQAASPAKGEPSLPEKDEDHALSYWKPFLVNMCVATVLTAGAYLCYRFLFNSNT
Chain of human Protein Tyrosine Phosphatase Receptor Type F (PTPRF), PTPRF (gene 5792) (P10586 whole entry, looked up): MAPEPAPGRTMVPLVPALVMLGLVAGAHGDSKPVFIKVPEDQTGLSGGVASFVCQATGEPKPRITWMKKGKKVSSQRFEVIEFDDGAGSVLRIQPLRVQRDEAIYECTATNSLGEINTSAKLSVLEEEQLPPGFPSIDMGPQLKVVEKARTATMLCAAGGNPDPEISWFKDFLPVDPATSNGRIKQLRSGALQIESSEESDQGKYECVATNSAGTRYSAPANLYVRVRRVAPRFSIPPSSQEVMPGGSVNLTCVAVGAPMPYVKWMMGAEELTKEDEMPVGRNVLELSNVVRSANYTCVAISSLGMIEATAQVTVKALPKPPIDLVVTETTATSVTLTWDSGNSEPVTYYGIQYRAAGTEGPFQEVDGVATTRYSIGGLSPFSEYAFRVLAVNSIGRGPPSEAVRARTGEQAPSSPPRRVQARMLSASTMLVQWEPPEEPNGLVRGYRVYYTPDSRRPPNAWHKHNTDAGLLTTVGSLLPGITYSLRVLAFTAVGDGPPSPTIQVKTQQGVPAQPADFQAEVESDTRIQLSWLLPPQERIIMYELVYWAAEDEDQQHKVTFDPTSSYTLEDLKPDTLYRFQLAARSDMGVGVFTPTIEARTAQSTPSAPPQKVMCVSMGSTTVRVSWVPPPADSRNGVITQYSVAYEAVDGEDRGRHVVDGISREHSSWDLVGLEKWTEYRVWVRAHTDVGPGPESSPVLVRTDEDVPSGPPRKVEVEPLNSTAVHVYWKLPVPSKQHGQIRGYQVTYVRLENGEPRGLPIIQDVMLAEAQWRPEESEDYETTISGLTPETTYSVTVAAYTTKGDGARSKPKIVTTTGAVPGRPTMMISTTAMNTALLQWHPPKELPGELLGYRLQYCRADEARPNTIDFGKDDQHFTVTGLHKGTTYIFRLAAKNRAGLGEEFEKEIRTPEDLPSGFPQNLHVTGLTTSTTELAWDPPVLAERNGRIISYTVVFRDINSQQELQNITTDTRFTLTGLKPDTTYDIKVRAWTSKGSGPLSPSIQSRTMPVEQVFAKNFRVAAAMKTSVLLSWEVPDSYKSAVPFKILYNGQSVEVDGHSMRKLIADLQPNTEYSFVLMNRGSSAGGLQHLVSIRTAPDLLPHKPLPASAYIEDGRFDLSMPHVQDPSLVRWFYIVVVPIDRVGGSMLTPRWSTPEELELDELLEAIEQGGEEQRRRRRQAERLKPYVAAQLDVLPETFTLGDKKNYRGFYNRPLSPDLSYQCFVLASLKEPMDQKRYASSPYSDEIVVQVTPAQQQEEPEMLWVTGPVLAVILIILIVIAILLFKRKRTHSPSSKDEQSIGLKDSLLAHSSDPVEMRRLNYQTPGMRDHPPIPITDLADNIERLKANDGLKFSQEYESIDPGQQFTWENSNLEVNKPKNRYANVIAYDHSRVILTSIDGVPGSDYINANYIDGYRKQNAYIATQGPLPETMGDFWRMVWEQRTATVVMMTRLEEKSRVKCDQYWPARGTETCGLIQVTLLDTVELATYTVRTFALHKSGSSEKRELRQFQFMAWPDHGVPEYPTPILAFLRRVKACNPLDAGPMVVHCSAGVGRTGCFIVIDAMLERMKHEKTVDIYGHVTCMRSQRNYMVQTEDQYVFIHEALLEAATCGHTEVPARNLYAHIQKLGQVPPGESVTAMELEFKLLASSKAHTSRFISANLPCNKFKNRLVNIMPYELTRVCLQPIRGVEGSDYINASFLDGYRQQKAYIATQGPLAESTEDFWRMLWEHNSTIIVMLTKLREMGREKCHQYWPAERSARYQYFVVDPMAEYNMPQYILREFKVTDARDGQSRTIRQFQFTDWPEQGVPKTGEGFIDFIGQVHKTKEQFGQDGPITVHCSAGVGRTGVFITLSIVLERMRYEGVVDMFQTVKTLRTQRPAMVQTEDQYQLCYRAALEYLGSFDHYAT
Chain of human Sirtuin 2 (SIRT2), SIRT2 (gene 22933) (Q8IXJ6 whole entry, looked up): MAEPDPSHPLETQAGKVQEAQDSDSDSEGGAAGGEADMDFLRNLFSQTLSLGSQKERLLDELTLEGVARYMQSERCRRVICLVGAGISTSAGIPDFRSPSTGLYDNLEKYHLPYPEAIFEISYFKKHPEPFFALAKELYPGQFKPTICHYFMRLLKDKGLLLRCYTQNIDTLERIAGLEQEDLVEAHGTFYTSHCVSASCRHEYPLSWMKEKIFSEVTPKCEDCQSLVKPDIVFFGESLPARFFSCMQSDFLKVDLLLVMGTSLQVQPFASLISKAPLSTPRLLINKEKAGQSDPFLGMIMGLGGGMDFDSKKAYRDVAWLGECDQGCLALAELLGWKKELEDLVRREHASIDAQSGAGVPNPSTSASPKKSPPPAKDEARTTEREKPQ
Chain of human Protein Tyrosine Phosphatase Non-receptor Type 2 (PTPN2), PTPN2 (gene 5771) (P17706 whole entry, looked up): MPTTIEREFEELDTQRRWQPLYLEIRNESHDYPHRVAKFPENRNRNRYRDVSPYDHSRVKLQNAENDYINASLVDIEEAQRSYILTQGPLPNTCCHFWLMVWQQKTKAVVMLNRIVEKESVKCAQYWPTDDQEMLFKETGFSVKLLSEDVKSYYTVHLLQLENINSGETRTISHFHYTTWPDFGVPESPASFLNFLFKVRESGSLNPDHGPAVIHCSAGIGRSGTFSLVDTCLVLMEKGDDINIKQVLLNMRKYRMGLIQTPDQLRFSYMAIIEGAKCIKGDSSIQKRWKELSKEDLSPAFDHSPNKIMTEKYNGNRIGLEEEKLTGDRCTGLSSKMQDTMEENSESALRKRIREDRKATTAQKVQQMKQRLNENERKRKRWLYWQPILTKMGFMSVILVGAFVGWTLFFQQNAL

O=c1n(Cl)c(=O)n(Cl)c(=O)n1Cl
outcome [1]: inactive

CC1(C)C(C=C(Cl)Cl)C1C(=O)OC(C#N)c1cccc(Oc2ccccc2)c1 (centres undefined)
outcome [2]: inactive
outcome [3]: inactive

COP(=S)(OC)Oc1ccc([N+](=O)[O-])c(C)c1
outcome [4]: inactive
AC50 [5]: 12.1 µM (active)

CS(=O)(=O)c1ccc(C(=O)C2C(=O)CCCC2=O)c([N+](=O)[O-])c1
outcome [2]: inactive

CN=C=S
outcome [6]: inactive
outcome [7]: inactive
outcome [2]: inactive
outcome [8]: inactive

CN/C(=N\[N+](=O)[O-])NCc1cnc(Cl)s1
outcome [9]: inactive
outcome [2]: inactive

CCCN(CC)CC1COC2(CCC(C(C)(C)C)CC2)O1 (centres undefined)
outcome [10]: inactive

CCCCC(O)(Cn1cncn1)c1ccc(Cl)cc1Cl (centres undefined)
AC50 [5]: 15.9 µM (active)
outcome [3]: inactive
AC50 [11]: 21.9 µM (active)

COC(=O)N(C(=O)N1CO[C@@]2(C(=O)OC)Cc3cc(Cl)ccc3C2=N1)c1ccc(OC(F)(F)F)cc1
AC50 [11]: 28.7 µM (active)

N#Cc1c(Cl)cccc1Cl
outcome [1]: inactive
outcome [7]: inactive

CC(C)Nc1nc(Cl)nc(NC(C)C)n1
outcome [11]: inactive

CCCCC(C#N)(Cn1cncn1)c1ccc(Cl)cc1 (centres undefined)
AC50 [3]: 10.4 µM (active)
AC50 [11]: 19.5 µM (active)

O=P(O)(O)CCCl
AC50 [12]: 9.89 µM (active)

COP(=S)(OC)SCn1nnc2ccccc2c1=O
outcome [4]: inactive
outcome [7]: inactive
outcome [2]: inactive

CC(C)N1C(=O)c2ccccc2NS1(=O)=O
outcome [13]: inactive

COC(=O)c1c(C(F)F)nc(C(F)(F)F)c(C2=NCCS2)c1CC(C)C
outcome [2]: inactive

CCOP(=S)(OCC)Oc1nc(Cl)n(C(C)C)n1
outcome [14]: inactive

N#Cc1c[nH]cc1-c1cccc2c1OC(F)(F)O2
outcome [6]: inactive

CC(C)N1C(=O)N(c2ccccc2)CSC1=NC(C)(C)C
outcome [6]: inactive

N#CN=C1SCCN1Cc1ccc(Cl)nc1
outcome [15]: inactive
outcome [9]: inactive

CC(C)(C)C(=O)C(Oc1ccc(Cl)cc1)n1cncn1 (centres undefined)
outcome [10]: inactive
